Assay results: PubChem BioAssay AID435030 (The Scripps Research Institute Molecular Screening Center, 2010)
The campaign covered roughly 330,000 compounds. About 940 (0.28%) were called active. The full list was thinned out, with actives kept by preference. A number with no mark means an inactive call. Cut-off read from the data, not from the text of the source: active = inhibition above about 12%; inactive = the rest.

Assay: reduced growth of AddAB-expressing E. coli cells – absorbance, AddAB inhibitor project, primary screen (AID 435030);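 note: 0% = vehicle wells of infected cells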
Settings: E. coli expressing H. pylori AddAB, at 11.9 µM, active compounds read high

Q: With `Cc1ccc(-c2nn(CCC#N)cc2C(=O)O)cc1C` as the molecule, how does the inhibition read?
A: The inhibition was 2.06%.

Q: For `CCc1ccc(OCC(=O)N2CCN(CC(=O)Nc3ccccc3Cl)CC2)cc1`, which inhibition is on record?
A: Its inhibition is -0.08%.

Q: Which inhibition does the source give for `C[C@]12CC[C@H](O)CC1=C([N+](=O)[O-])CC1C2CC[C@@]2(C)C1CC[C@@H]2O` (stereo not given in full) here?
A: Its inhibition is 1.39%.

Q: With `CCc1nc2ccccc2c(=O)n1-c1cccc(OC)c1` as the molecule, how does the inhibition read?
A: Its inhibition is 1.96%.

Q: With `Cc1ccc(-n2c(-c3ccc([N+](=O)[O-])cc3)nc3ccccc3c2=O)cc1` as the molecule, how does the inhibition read?
A: The inhibition was 0.16%.

Q: With `c1ccc2sc(N3CCNCC3)nc2c1` as the molecule, how does the inhibition read?
A: Its inhibition is -0.09%.

Q: With `CN(C)S(=O)(=O)c1cc(C(=O)N2CCC(C(=O)O)(c3ccccc3)CC2)ccc1Cl` as the molecule, how does the inhibition read?
A: Its inhibition is 23.8% (active).

Q: With `COc1ccc(S(=O)(=O)NCc2ccc(C(=O)N3CCC4(CC3)OCCO4)cc2)cc1` as the molecule, how does the inhibition read?
A: Its inhibition is 2.3%.

Q: With `O=[N+]([O-])c1cnc2ccc3ccccc3c2c1` as the molecule, how does the inhibition read?
A: Its inhibition is 50.7% (active).

Q: Which inhibition does the source give for `C/C(=N/O)c1ccc2ccc3ccccc3c2c1` here?
A: Its inhibition is 1.43%.
